Assay: growth of efflux-deficient E. coli DRC39 – strain DRC39, OD650, 48 h, E. coli filamentation inducers, primary screen (AID 1179);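 note: screen aims at cell division blockers that make cells filament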
Conditions: E. coli DRC39 delta-acrAB growth, higher = more signal, called active from +8 up or from −8 down

z-score, inactive:
COC(=O)[C@@]1(Cc2ccc(F)cc2)[C@H]2c3cc(C(=O)N(C)C)n(CCN4CCOCC4)c3C[C@H]2CN1C(=O)c1ccccc1 -0.957
C[N+](C)(C)CCCCCCNC(=O)[C@@H]1C[C@@H]2C(=O)N[C@@H](Cc3ccccc3)C(=O)N2[C@@H]1c1ccc(O)cc1 0.492
CO[C@H]1O[C@H](CO)[C@@H](OC(=O)Nc2ccc(C(F)(F)F)cc2)[C@H](OC(=O)Nc2ccccc2-c2ccccc2)[C@@H]1OC(=O)Nc1ccccc1-c1ccccc1 0.0484
C=C(CCCC)/C(=C/C[C@H](OC(C)=O)c1cccc(OCCO)c1)c1cc(C(=O)OC)ccc1OC 1.34
COc1ccc([Si](C)(C)[C@H]2[C@H](CCn3cc([C@H](O)c4ccccc4)nn3)O[C@@]3(C(=O)N(C)c4c(Br)cc(C)cc43)[C@@H]2C)cc1 0.132
COCCOC(=O)N1C(=O)[C@@]2(c3cc(C#CC4(O)CCCCCC4)ccc31)[C@H](C(=O)N1CCc3cc(OC)c(OC)cc3C1)[C@H]1C(=O)O[C@H](c3ccccc3)[C@H](c3ccccc3)N1[C@@H]2c1ccc(O)cc1 -0.252
C=CCOC(=O)[C@H]1[C@@H]2C(=O)O[C@@H](c3ccccc3)[C@@H](c3ccccc3)N2[C@@H](c2ccc(OCCOC(=O)[C@H]3C[C@H]4C(=O)NCC(=O)N4[C@H]3c3ccc(O)cc3)cc2)[C@]12C(=O)Nc1ccc(I)cc12 0.987
COCCOC(=O)N1C(=O)[C@@]2(c3cc(C#CC4=CCCCC4)ccc31)[C@H](c1ccc(OCCO)cc1)N1[C@H](c3ccccc3)[C@H](c3ccccc3)OC(=O)[C@H]1[C@@H]2C(=O)N1CCCCCCC1 0.817
CCOC(=O)C1=C(C(=O)OCC)N(S(=O)(=O)CC[Si](C)(C)C)[C@H](c2ccccc2)CC1 -0.238
C=CCC(OC(C)=O)[C@@H]1[C@@H](N(Cc2cc3ccccc3o2)C(=O)c2ccc(-c3ccccc3)cc2)c2cc(OCCCO)ccc2N1C(=O)c1ccc2ccccc2n1 (some centres not stated) 0.553
O=C1O[C@@H](c2ccccc2)[C@@H](c2ccccc2)N2[C@@H](c3ccc(O)cc3)[C@]3(C(=O)Nc4ccc(C#CC5=CCCCC5)cc43)[C@@H](C(=O)N3CCCCCCC3)[C@H]12 -0.199
COCCOC(=O)N1C(=O)[C@@]2(c3cc(C#CCC(C(=O)OC)C(=O)OC)ccc31)[C@H](C(=O)N1CCc3cc(OC)c(OC)cc3C1)[C@H]1C(=O)O[C@H](c3ccccc3)[C@H](c3ccccc3)N1[C@@H]2c1ccc(O)cc1 0.199
C=C(/C(=C/C[C@H](OC(=O)c1ccncc1)c1ccccc1OCCO)c1cc(C(=O)OC)ccc1OC)C(C)C -0.869
NCCCC[C@@H]1NC(=O)[C@H]2C[C@@H](C(=O)O)[C@@H](c3cccc(OCCO)c3)N2C1=O -0.28
CCCCN1CC=CC23O[C@@H]4/C=C\CCC(C)OC(=O)C4[C@H]2C(=O)N(C(C)CO)[C@@H]3C1=O (some centres not stated) 0.606
CC(=O)c1ccc(C(O)C2C=CC3C(=O)NC(=O)C3N2Nc2ccc(Cl)cc2Cl)cc1 (configuration not stated) -1.48
C[N+](C)(C)CCCC[C@@H]1NC(=O)[C@H]2C[C@@H](C(=O)NCCCCCNC(=O)CS)[C@@H](c3ccc(O)cc3)N2C1=O 1.33
CN(C)CCCCNC(=O)[C@H]1C[C@H]2C(=O)N[C@@H](Cc3ccccc3)C(=O)N2[C@H]1c1cccc(OCCO)c1 0.862
NC(=O)NCC#Cc1ccc2c(c1)[C@]1(C(=O)N2)[C@H](C(=O)Nc2nc3ccccc3s2)[C@H]2C(=O)O[C@H](c3ccccc3)[C@H](c3ccccc3)N2[C@@H]1c1ccc(OCCO)cc1 -0.221
CC(C)CNC(=O)[C@@H]1c2ccccc2C(=O)N(Cc2ccccc2Cl)[C@H]1c1ccc(CO)cc1 0.303
C=CCNC(=O)[C@H]1[C@@H]2C(=O)O[C@@H](c3ccccc3)[C@@H](c3ccccc3)N2[C@@H](c2ccc(O)cc2)[C@]12C(=O)Nc1ccc(C#CC3=CCCCC3)cc12 0.628
CN(C)C(=O)[C@]1(Cc2ccccc2CN=[N+]=[N-])N=C(c2ccc(OCCCO)cc2)O[C@@H]1c1ccccc1N=[N+]=[N-] 0.529

Source: PubChem BioAssay
